Source: PubChem BioAssay
This is one part of a sample in which hits are shown more often than they occur.
Pf Dd2 growth: inhibitors of Plasmodium falciparum Dd2 growth; Potency, µM (top dose mostly 28.9 µM), inactives show at the highest dose activity, negative = inhibition, most hits filed as inhibitors; P. falciparum Dd2 growth, SYBR Green, 72 h; hit rate 4.3% among 120,000; active means well fitted inhibition curve with a large enough effect;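 further: plate controls were DMSO vehicle for no effect and reference drug for full effect; nearly all actives have a fitted effect of over 65% in size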
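Readout: SYBR Green fluorescence, 485 nm excitation, 535 nm emission, after ~16 h lysis at 37C. Before that, Dd2-infected red cells (2.5% hematocrit) grew 72 h with compound, 29 uM top final concentration.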
An asterisk follows results filed as active; i = inactive; [ ] = remark or other dose. Potency means the concentration at half of the fitted maximal effect.

SMILES | Pf Dd2 growth
Cc1cc(C(=O)N2C[C@@H](CO)[C@H](c3ccccn3)C2)n(C)n1 | 25%
COc1ccc(-c2noc(CSc3nnc(C)n3-c3ccc(C)cc3)n2)cc1OC | -10%
COc1ccccc1CCC(=O)Nc1ccc(-c2nnc3n2CCCC3)cc1 | i
CCc1ccc(C(=O)c2cn(CC(=O)Nc3cc(OC)ccc3OC)c3ccc(C)cc3c2=O)cc1 | 10µM*
COc1cc(CN2CCCC(COc3ccccc3C(=O)N3CCCC3)C2)ccc1O (stereo not given) | i
CN(C)c1ccc(C(CNS(=O)(=O)c2ccc(Cl)cc2)N2CCOCC2)cc1 (stereo not given) | -23%
c1cncc(Nc2cc3c(cn2)CN(Cc2cccs2)CCN3)c1 | 0%[44.1 µM]
CCCn1cc(S(=O)(=O)c2cc(C)ccc2C)c(=O)c2cc(F)c(N3CCOCC3)cc21 | 47%
CC(C)(C)OC(=O)N1CCC(c2c(C(=O)N3CCN(c4ccccn4)CC3)cnn2-c2ccc(F)cc2)CC1 | -5%
O=C(NC1CCCCC1)c1ccc(CSc2nc3ccncc3n2Cc2cccc(F)c2)cc1 | 11µM*
COc1cc(C2c3c(-c4cc(C)ccc4O)n[nH]c3C(=O)N2Cc2cccnc2)cc(OC)c1OC (stereo not given) | -8%
Cn1cc(CN2CCOC[C@H]2c2ncc(C(C)(C)C)[nH]2)c2ccccc21 | 10µM*
CC(C)C[C@@H]1N[C@H](C(=O)NCCN2CCOCC2)Cc2cn(Cc3ccccn3)c3cccc1c23 | i
CCc1ccccc1NC(=O)CN1C(=O)c2cccnc2Sc2ccccc21 | -19%
CCn1ccc(C(=O)N2CCC3(CCCCO3)CC2)n1 | i
COc1ccc(-c2noc([C@@H]3CCCN3C(=O)COc3ccc(C)cc3)n2)cc1 | i
Cc1cnc(CC2CCCN(C(=O)COc3ccccc3)C2)n1Cc1ccc(F)cc1 (stereo not given) | -23%
CC(C)(C)c1ccc(-c2cc(C[C@H]3CNCC[C@H]3CC(=O)N3CCCCC3)no2)cc1 | 5µM*
CCc1nc2c(c(-c3ccc(O)cc3)n1)CN(Cc1ccc(F)cc1)CC2 | -7%
CO[C@@](C(=O)N1CCOC[C@H]1c1ncc(-c2ccccc2)[nH]1)(c1ccccc1)C(F)(F)F | i
CC(=O)NCCNC(=O)[C@@H]1Cc2cn(Cc3cc(C)on3)c3cccc(c23)[C@H](CC(C)C)N1 | i
Cc1ccc(C(=O)N2CCCC3(CNc4ccccc4[S+](=O)([O-])N3)C2)cc1 (stereo not given) | -11%
COC(=O)C1CCN(C(=O)CC[C@H]2CNC(=O)[C@@H]3[C@@H](CCN3Cc3ccc(OC)cc3)N2C)CC1 | -12%
O=C(Nc1ccc2c(c1)OCCO2)NC1CCN(C(=O)N2CC3CC(C2)[C@H]2CCCC(=O)N2C3)CC1 (stereo not given in full) | i
CCOC(=O)c1ccc2c(c1)N(Cc1ccccc1)C(=O)c1ccccc1S2 | -13%
SMILES | Pf Dd2 growth
CCCCCC(=O)Nc1nc2c(s1)C[C@@H]1[C@](C)(CO)[C@H](O)CC[C@@]1(C)[C@@H]2CC(=O)N[C@@H](CO)CC(C)C | i
COc1ccc(Cn2c(=O)c3ccccc3n3c(-c4cccc(OC)c4OC)nnc23)cc1 | i
Cc1ccc(CNC(=O)c2ccc(N3CC4CC(C3)[C@H]3CCCC(=O)N3C4)nc2)cc1 (stereo not given in full) | -17%
CC(=O)Nc1ccc(NC(=O)c2ccc3c(c2)N(Cc2cccc(Cl)c2)C(=O)c2ccccc2S3(=O)=O)cc1 | -25%
CN1CCC([C@@H]2CN(S(=O)(=O)c3ccc4c(c3)CCC4)C[C@H]2C(N)=O)CC1 | 9%
COc1ccc(CC(=O)N[C@H]2[C@H](O)[C@H](O)C[C@@H]2c2ccc(N3CCOCC3)nc2)cc1 | -29%[44.1 µM]
COc1ccc2c(CNC3CCCCCC3)c(C(=O)O)n(Cc3cccc(F)c3)c2c1 | -8%
COCC1CN(C2CCC2)CC12CCN(C(=O)c1ccc(F)cc1F)CC2 (stereo not given) | i
Cc1ccnc(NC(c2ccccc2F)c2ccc3cccnc3c2O)c1 (stereo not given) | 6.3µM*
CCCCNC(=O)[C@@H]1CCCC[C@@H]1C(=O)N1CC(n2nc(C)cc2C)C1 | 0%
COCCNC(=O)[C@@H]1C[C@@H](O)CN1C1CCN(C(=O)CCc2c[nH]c3ccccc23)CC1 | -13%
O=C(C1CCC1)N1CCC(N(C(=O)C2CC2)C2CCOCC2)CC1 | 57%
O=C(Cn1c(=O)c2c(n1Cc1ccccc1)CN(Cc1ccccc1)CC2)NCc1ccc2c(c1)OCO2 | -4%
CS(=O)(=O)c1ccc(CN2CCN(c3ncc(F)cn3)CC2)cc1 | -6%
O=C1CC(c2ccccc2)N(C(=O)C2CCCC2)CCCCCCN1 (stereo not given) | -8%
Cc1cccnc1CN(C)C(=O)C1CCC(=O)N(CCc2cccc(F)c2)C1 (stereo not given) | -11%
O=C(NC1CC1)c1ccc(Cn2c(SCc3ccccc3F)nc3cccnc32)cc1 | -4%
COc1ccc(Cn2cc(C(=O)c3ccc(OC)cc3)c(=O)c3cc4c(cc32)OCCO4)cc1 | 8.9µM*
c1ccc2c(c1)COC1(CCNC1)CN2CC1CCCCC1 (stereo not given) | 13µM*
CN1C[C@H](C(=O)Nc2ccncn2)C[C@H]1c1cccc(C(F)(F)F)c1 | -5%[44.1 µM]
CCn1ncc(N2CCCC(CC(=O)NCc3ccccc3OC)C2)cc1=O (stereo not given) | -17%
CCCN(C)C(=O)c1cn2cc(-c3cccc(Cl)c3)n(CC=C(C)C)c(=O)c2n1 | 13µM*
COc1ccc(Cc2c(C)nn(-c3nc(C)c(C(=O)Nc4ccc(C)cc4C)s3)c2C)cc1 | -13%
O=C1CCN(Cc2ccccc2OCC(O)CN2CCCCC2)CCN1 (stereo not given) | -8%
COc1ccc(CC(=O)N2CCC3(CCCN(CC4CCC4)C3=O)C2)cc1 (stereo not given) | -15%
SMILES | Pf Dd2 growth
COc1ccc(N2CCN(C3CCCN(CC4CC4)C3)CC2)cc1 (stereo not given) | 5%
O=C(c1ccccc1)N1CCC(Cc2nc(-c3ccncc3)n[nH]2)CC1 | 1.3µM*
O=C(NCc1cccc(C(F)(F)F)c1)C1CN(c2cccc(Cl)c2)C(=O)N1 (stereo not given) | i
CN(Cc1nccn1Cc1ccccc1)C(=O)CCc1ccc2c(c1)OCO2 | -10%
Cc1c(C(=O)NCc2ccc(F)cc2)sc2nc3n(c(=O)c12)CCC3 | 4%
Cc1ccc(C2Cn3nnc(C(=O)N4CCN(C(=O)c5ccc(F)cc5)CC4)c3CO2)cc1 (stereo not given) | 0%
O=C1c2c(nc(CNc3ccc(F)cc3)n2Cc2ccccc2)NCCN1CCN1CCCCC1 | i
COc1ccc(S(=O)(=O)c2cn(Cc3ccccc3)c3cc(N4CCCC4)c(F)cc3c2=O)cc1 | 13µM*
O=C(CCc1nc2ccccc2s1)N1CCC(c2noc(C3CC3)n2)C1 (stereo not given) | i[5.79 µM]
Cc1noc(C)c1Cc1c(C(=O)NCCn2c(C)cnc2C2CC2)noc1C | i
NC(=O)[C@@H](Cc1ccccc1)NC(=O)[C@@H]1C[C@@H](NS(=O)(=O)c2cccs2)CCN1C(=O)COCC(=O)O | 13%
Fc1ccc(F)c(CN2CCC(Oc3ccccc3-c3nc(C4CCOCC4)no3)C2)c1 (stereo not given) | 4.5µM*
COC(=O)CN1C(=O)[C@@H]2C[C@@H](O)CN2C2(CN(Cc3cccs3)C2)C1=O | -14%[44.1 µM]
COCC1CCN(Cc2cc3ccc(OC)cc3nc2-c2cccc(C)c2)C1 (stereo not given) | 11µM*
CC(=O)N1CCc2c(sc3c2c(=O)n(-c2ccccc2)c(=O)n3CC(=O)c2ccccc2)C1 | 0%
COc1ccc(-c2nc(CSCC(=O)N3CCN(c4ccccc4)CC3)c(C)o2)cc1 | 7.1µM*
CC1(C(=O)NCc2cccnc2)CCc2cnc(NCc3ccccc3)nc21 (stereo not given) | i
COc1ccc(NC(=O)c2cc(C3CC3)nc3c2c(C)nn3-c2ccccc2)cc1OC | 13%
Cc1c(Cl)cccc1NC(=O)Cn1cc2c(n1)CCCC2 | 2%
O=C1CCN(Cc2cccc(F)c2)CCOCCN1 | 4%
